± gives the standard deviation of the averaged measurements.

The test system of experiment [1] is DLD1. In words: cell viability (CellTiter-Glo) relative to plate median (fraction of plate median); higher = more viable cells. The following applies: 5 µM; treatment time 24 h; reporter: 7TFP. A digest of the protocol: (§1)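 Values are well luminescence normalised to the plate median, from either a firefly luciferase or a CellTiterGlo readout on parallel plates. The cells, colorectal cancer lines stably transduced with lentiviral 7TFP or TCF4/Wnt firefly luciferase reporters, were treated with library compounds at a final 5 µM for 24 h. The mean of two independent replicates is listed.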

A further experiment deals with HCT116. The description is as above. Particulars: 5 µM; treatment time 24 h; reporter: TCF4/Wnt. Summed up: as §1
Experiment [2] deals with SW480. The description is as above. Particulars: 5 µM; treatment time 24 h; reporter: 7TFP. Summed up: as §1
Experiment [3] relates to DLD1. In words: TCF/Wnt firefly luciferase reporter signal relative to plate median (fraction of plate median); higher = higher Wnt reporter signal. Particulars: 5 µM; treatment time 24 h; reporter: 7TFP. Summed up:
as §1

Experiment [4] relates to SW480. The description is as above. Particulars: 5 µM; treatment time 24 h; reporter: 7TFP. A digest of the protocol:
as §1

Take `CCn1cc(C(=O)O)c(=O)c2cc(F)c(N3CCN(C)CC3)cc21`: the cell viability in the experiment on DLD1 [1] is 1 ± 0.04; in the experiment with HCT116, 1.015 ± 0.0071; with SW480 [2], 0.982 ± 0.018. Moreover, the “TCF/Wnt firefly luciferase reporter signal” value turned out to be 1.19 ± 0.035 in the experiment on DLD1 [3] and 1.05 ± 0.078 in the experiment with SW480 [4].
On the same counts, the results for `CCCC(C(=O)OCCN(CC)CC)(c1ccccc1)c1ccccc1` are 1.03 ± 0.098, 0.972 ± 0.04, 1.03 ± 0.028, 1.22 ± 0.22 and 1.06.
In the same order, the values of `NC(=O)N1c2ccccc2C=Cc2ccccc21` are 0.931 ± 0.098, 1.01 ± 0.029, 1.004 ± 0.0092, 1.05 ± 0.042 and 0.937 ± 0.17.
On the same counts, the results for `COc1cc(C(C)=O)cc(OC)c1O` are 1.03, 0.922 ± 0.086, 1.01 ± 0.018, 0.946 ± 0.1 and 0.958 ± 0.012.
Consider `COc1cc(/C=C/C(=O)O)ccc1O`, for which the figures for the cell viability with DLD1 [1], in the experiment on HCT116 and with SW480 [2] were 1.004 ± 0.0092, 1.11 ± 0.057 and 1.01 ± 0.038, respectively. Further, the “TCF/Wnt firefly luciferase reporter signal” value with DLD1 [3] is 0.972 ± 0.069; in the experiment with SW480 [4], 1.12 ± 0.078.
On the same counts, the results for `CC(C)=CCc1c(O)cc(C)oc1=O` are 1.05 ± 0.17, 1.07 ± 0.12, 1.055 ± 0.0071, 1.06 ± 0.1 and 1.03 ± 0.071.
For `CN(C)CCC=C1c2ccccc2COc2ccccc21`, the results for the cell viability with DLD1 [1], with HCT116 and in the experiment with SW480 [2] were 0.994 ± 0.052, 1.01 ± 0.021 and 0.949 ± 0.032, respectively. The “TCF/Wnt firefly luciferase reporter signal” value was 1.06 ± 0.028 with DLD1 [3] and 1.07 ± 0.014 with SW480 [4].
Take `CC(C)c1c(O)ccc2c1CC[C@H]1C(C)(C)CCC[C@]21C`: the figures for the cell viability with DLD1 [1], in the experiment on HCT116 and in the experiment on SW480 [2] were 1.16 ± 0.12, 1 ± 0.13 and 1.03 ± 0.076, respectively. Besides, the “TCF/Wnt firefly luciferase reporter signal” value with DLD1 [3] was found to be 0.855 ± 0.11; with SW480 [4], 0.996 ± 0.035.
For the compound `Cc1nc2ccccc2c(=O)[nH]1` [2-Methyl-3H-quinazoline-4-on], the cell viability with DLD1 [1] came out at 0.991 ± 0.011; in the experiment with HCT116, 1.06 ± 0.064; in the experiment with SW480 [2], 0.979 ± 0.044. The “TCF/Wnt firefly luciferase reporter signal” value with DLD1 [3] was determined as 1.01 ± 0.09; in the experiment with SW480 [4], 1.1 ± 0.021.
On the same counts, the results for `O=C(O)c1cc(=O)c2ccccc2o1` are 0.859 ± 0.082, 0.961 ± 0.11, 0.987 ± 0.014, 0.909 ± 0.12 and 0.993 ± 0.011.
`Nc1cc(-c2ccncc2)c[nH]c1=O`: the results for the cell viability in the experiment with DLD1 [1], in the experiment on HCT116 and in the experiment with SW480 [2] were 1.03 ± 0.042, 0.99 ± 0.057 and 0.928, respectively. Further, the “TCF/Wnt firefly luciferase reporter signal” value with DLD1 [3] worked out at 0.903 ± 0.032; in the experiment with SW480 [4], 0.94 ± 0.054.
On the same counts, the results for `CC1=C(C/C=C(\C)CCC[C@H](C)CCC[C@H](C)CCCC(C)C)C(=O)c2ccccc2C1=O` are 0.9945 ± 0.00071, 0.988 ± 0.06, 0.998 ± 0.045, 0.819 ± 0.03 and 0.92 ± 0.064.
On the same counts, the results for `CC(=O)NS(=O)(=O)c1ccc(N)cc1` are 1.07 ± 0.05, 0.978 ± 0.088, 1.05 ± 0.057, 1.01 ± 0.22 and 0.854 ± 0.023.
In the same order, the values of `CCC(=O)O[C@H]1[C@H](O[C@@H]2[C@@H](C)[C@H](O[C@H]3C[C@@](C)(OC)[C@@H](O)[C@H](C)O3)[C@@H](C)C(=O)O[C@H](CC)[C@@](C)(O)[C@H](O)[C@@H](C)C(=O)[C@H](C)C[C@@]2(C)O)O[C@H](C)C[C@@H]1N(C)C` are 0.989 ± 0.058, 0.93 ± 0.011, 1.01 ± 0.016, 0.9955 ± 0.0064 and 1.11 ± 0.014.
In the case of `NNc1nncc2ccccc12`, the cell viability in the experiment on DLD1 [1] worked out at 1.055 ± 0.0071; in the experiment with HCT116 it was 1.06 ± 0.057; with SW480 [2] it was 1.055 ± 0.0071. The “TCF/Wnt firefly luciferase reporter signal” value was determined as 1.23 ± 0.25 in the experiment on DLD1 [3] and 1.28 ± 0.17 in the experiment on SW480 [4].
As for `CC(C)NCC(O)COc1ccc(CC(N)=O)cc1` (stereo not given), the cell viability in the experiment on DLD1 [1] amounted to 1.07 ± 0.057; in the experiment on HCT116, 0.932 ± 0.016; in the experiment with SW480 [2], 1.02 ± 0.066. Moreover, the entries for the “TCF/Wnt firefly luciferase reporter signal” value in the experiment with DLD1 [3] and in the experiment with SW480 [4] were 0.971 ± 0.055 and 1.07 ± 0.064, respectively.
For the compound `CNS(=O)(=O)c1ccc(NC(=O)c2ccccc2C(=O)O)cc1`, the cell viability in the experiment on DLD1 [1] came to 1.03 ± 0.098; in the experiment with HCT116 it was 1.04 ± 0.042; in the experiment on SW480 [2] it was 1.04 ± 0.072. In addition, the “TCF/Wnt firefly luciferase reporter signal” value was determined as 0.967 ± 0.013 with DLD1 [3] and 1.085 ± 0.0071 in the experiment with SW480 [4].
In the same order, the values of `CC12CCC3C(CC3(C)C)C(C)(CCC1=O)O2` (stereo not given) are 0.908 ± 0.033, 0.972 ± 0.069, 0.892 ± 0.016, 0.883 ± 0.23 and 0.889 ± 0.13.
In the same order, the values of `C=CC(C)(O)CCC=C(C)CCC=C(C)C` (mixture of isomers) are 1.09, 0.977 ± 0.075, 0.94 ± 0.0028, 0.8335 ± 0.00071 and 0.851 ± 0.15.
With `CCCCCCCCCCCC[C@H](O)[C@@H]1CC[C@@H]([C@@H](O)CCCCCCCC(=O)CC[C@@H](O)CC2=C[C@H](C)OC2=O)O1` [annocherin], the figures for the cell viability in the experiment with DLD1 [1], in the experiment with HCT116 and in the experiment with SW480 [2] were 0.904 ± 0.09, 0.871 ± 0.082 and 0.921 ± 0.093, respectively. The “TCF/Wnt firefly luciferase reporter signal” value with DLD1 [3] amounted to 0.843 ± 0.12; in the experiment on SW480 [4], 0.855 ± 0.32.
In the same order, the values of `COc1ccc(-c2oc3ccccc3c(=O)c2O)cc1OC` are 0.969 ± 0.087, 0.912 ± 0.024, 1.05, 0.923 ± 0.0099 and 1.18 ± 0.028.
In the same order, the values of `NCCNCCNCCN` are 1.03, 0.986 ± 0.049, 1.01 ± 0.064, 0.999 ± 0.058 and 1.03 ± 0.052.
In the same order, the values of `COc1c(Cl)ccc(Cl)c1C(=O)O` are 1.01 ± 0.039, 1.11 ± 0.16, 0.99 ± 0.057, 1 ± 0.15 and 0.874 ± 0.0057.
Turning to `CC(=O)[C@@]1(O)CC[C@H]2[C@@H]3CCC4=CC(=O)CC[C@]4(C)[C@H]3CC[C@@]21C`, the cell viability in the experiment on DLD1 [1] amounted to 0.947 ± 0.12; in the experiment on HCT116 it was 0.926 ± 0.063; with SW480 [2] it was 0.922 ± 0.12. Besides, the entries for the “TCF/Wnt firefly luciferase reporter signal” value in the experiment on DLD1 [3] and in the experiment with SW480 [4] were 1.035 ± 0.0071 and 1.02, respectively.
On to `C[C@@H]1O[C@@H](O[C@H]2[C@H](O[C@H]3CC[C@@]4(C)[C@@H](CC[C@]5(C)[C@@H]4CC=C4[C@@H]6CC(C)(C)CC[C@]6(C(=O)O)CC[C@]45C)[C@]3(C)CO)OC[C@H](O)[C@@H]2O)[C@H](O)[C@H](O)[C@H]1O`, for which the cell viability with DLD1 [1] came to 1.04 ± 0.062; in the experiment on HCT116, 1.05 ± 0.1; with SW480 [2] it was 1.03 ± 0.098. Moreover, the “TCF/Wnt firefly luciferase reporter signal” value was 1.04 ± 0.014 in the experiment with DLD1 [3] and 1.06 ± 0.064 with SW480 [4].
On the same counts, the results for `COC(=O)[C@@H]1OC(=O)[C@H]2O[C@@]23[C@@]1(C)CCC1[C@@]2(C)CCC(=O)C(C)(C)C2C[C@@H](OC(C)=O)[C@]13C` (stereo not given in full) are 0.995 ± 0.078, 1.1 ± 0.085, 1.01 ± 0.034, 0.994 ± 0.037 and 0.967 ± 0.038.
On the same counts, the results for `CC1COc2c(N3CCN(C)CC3)c(F)cc3c(=O)c(C(=O)O)cn1c23` (stereo not given) are 0.995 ± 0.05, 1.04 ± 0.16, 0.91 ± 0.0099, 0.93 ± 0.075 and 1.01 ± 0.088.
In the same order, the values of `O=C(Cc1cccs1)N[C@@H]1C(=O)N2C(C(=O)[O-])=C(C[n+]3ccccc3)CS[C@H]12` are 0.979 ± 0.073, 0.944 ± 0.057, 1.01, 0.9975 ± 0.0035 and 0.889 ± 0.0057.
Regarding `C#C[C@]1(O)CC[C@H]2[C@@H]3CCc4cc(O)ccc4[C@H]3CC[C@@]21C`, the results for the cell viability with DLD1 [1], in the experiment with HCT116 and with SW480 [2] were 0.934 ± 0.016, 0.972 ± 0.054 and 0.9755 ± 0.0092, respectively. The results for the “TCF/Wnt firefly luciferase reporter signal” value with DLD1 [3] and in the experiment on SW480 [4] were 1.08 ± 0.078 and 1.04 ± 0.021, respectively.
In the same order, the values of `CCN(CC)CCNC(=O)c1cc(S(C)(=O)=O)ccc1OC` are 0.99 ± 0.13, 1.025 ± 0.0071, 1 ± 0.023, 0.971 ± 0.084 and 0.925 ± 0.039.

Values taken from the supplement of paper PMC6522484.
